Screening data (PubChem BioAssay)
Luc counter: blocks Kinase-Glo luciferase, a counter-screen artifact. actives 0.28% (n = 200,000). Potency, µM (doses to about 38.3 µM), without a hit: at the top dose activity change, negative = inhibition, actives largely listed as inhibitors. Q27757. Kinase-Glo luciferase, ATP luminescence, 8 min; further: on the % scale 0 is the no-effect control and ±100 the full control effect; nearly all actives have a fitted effect of over 60% in size
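Compounds were added to a substrate mix at pH 7.2 (50 mM imidazole, 10 uM ATP, within the enzyme's linear range), followed by Kinase-Glo detection reagent; luminescence was measured after 8 minutes at ambient temperature.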
Rab9 prom act: activators of Rab9 promoter; Potency, µM (series often up to 9.22 µM), inactives show at the top dose activation, negative = inhibition, actives largely listed as activators; actives 2.8% (n = 320,000); Huh7 Rab9 promoter-luciferase reporter, luminescence, 24 h; further: % of control where 0% means no effect; nearly all actives have a fitted effect of over 60% in size
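Rab9 promoter-driven luciferase in stably transfected Huh7 cells; 1500 cells/well rested 2 h, exposed to compound in DMSO for 24 h at 37 °C, 5% CO2. Luminescence read 10 min after adding luciferase reagent at ambient temperature.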
FLuc counter: counter-screen for miR-21 project: firefly luciferase inhibitors or activators; purified FLuc, Km substrates, luminescence inhibition; actives 6.9% (n = 360,000); Potency, µM (top dose mostly 57.5 µM), without a hit: at the top dose activity change, negative = inhibition, most hits filed as inhibitors; P08659;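 further: plate controls were vehicle for no effect and reference inhibitor for full effect; nearly all actives have a fitted effect of over 55% in size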
Target sequence (P08659 whole entry, looked up): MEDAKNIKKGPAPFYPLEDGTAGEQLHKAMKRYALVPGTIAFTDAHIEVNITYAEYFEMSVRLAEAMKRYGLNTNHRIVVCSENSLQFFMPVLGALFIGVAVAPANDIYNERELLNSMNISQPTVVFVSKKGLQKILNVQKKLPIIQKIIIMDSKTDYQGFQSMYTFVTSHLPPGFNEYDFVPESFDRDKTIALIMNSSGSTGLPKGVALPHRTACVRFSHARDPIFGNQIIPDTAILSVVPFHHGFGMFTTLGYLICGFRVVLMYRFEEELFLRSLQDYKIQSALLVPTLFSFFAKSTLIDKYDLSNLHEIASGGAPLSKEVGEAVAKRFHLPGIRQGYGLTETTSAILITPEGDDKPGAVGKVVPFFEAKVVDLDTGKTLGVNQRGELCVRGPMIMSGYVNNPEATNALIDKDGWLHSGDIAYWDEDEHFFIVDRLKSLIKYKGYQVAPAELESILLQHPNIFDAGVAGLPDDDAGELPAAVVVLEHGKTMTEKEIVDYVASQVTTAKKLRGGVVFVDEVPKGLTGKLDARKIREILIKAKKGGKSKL
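Purified P. pyralis luciferase, 10 nM final, with Km-level 10 uM D-luciferin and 10 uM ATP in 50 mM Tris acetate pH 7.5, 10 mM Mg acetate, 0.01% Tween-20, 0.05% BSA; 6-point qHTS titration about 60 µM downward; luminescence read.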
SMN2 splice enh: increases expression of the SMN2 splice variant; Potency, µM (doses to about 46.1 µM), for inactives: at the highest dose activity change, positive = activation, most hits filed as activators; HEK293 SMN2-luciferase splicing reporter, luminescence, 30-36 h; AID 1458; actives 2.8% (n = 210,000); further: % of control where 0% means no effect; nearly all actives have a fitted effect of over 55% in size
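qHTS luciferase splicing reporter: luminescence rises when SMN2 exon 7 is included in transfected HEK293 cells. Compound exposure lasted 30-36 h at 37C, with 4.5 mM final sodium butyrate as control, followed by a ONE-Glo read.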
ELG1 genotox: inducers of genotoxicity in HEK293T ELG1-luciferase cells | HEK293T ELG1-luciferase reporter, luminescence, 16 h | Potency, µM (top dose mostly 46 µM), for inactives: at the top dose activity change, positive = activation, usual class: activators | actives 1.3% (n = 330,000); further: % of control where 0% means no effect; nearly all actives have a fitted effect of over 60% in size
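Luminescence read-out: rising ELG1-luciferase signal, reflecting elevated ELG1 protein under genetic stress, flags genotoxic compounds. Cells were treated for 16 hr at 37 °C before ONE-Glo detection.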
NPC1 promoter act: activates the NPC1 promoter | Huh7 NPC1 promoter luciferase reporter, 24 h | Potency, µM (highest dose often 9.22 µM), for inactives: at the highest dose activation, actives largely listed as activators | actives 2.4% (n = 320,000) | AID 485313; further: % of control where 0% means no effect; nearly all actives have a fitted effect of over 60% in size
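Stable NPC1-promoter luciferase Huh7 line; cpd (DMSO) 24 h, 37 °C, 5% CO2; Amplite luciferase reagent 10 min RT; luminescence readout. qHTS format.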
The depositor's hits bear a star; ? = inconclusive; . = not tested or not shown; [ ] = another dose, or the depositor's remark. The list is not random: actives were taken first. Their share in the collection is about 7.3%. The call rests on the fitted dose curve; in most records, active means well fitted curve in the direction sought with a large enough effect; inconclusive means small, poorly fitted or top-dose-only effect, or another doubt; inactive means no such curve, though single readings can be large; an effect the other way counts as inactive or inconclusive. Potency means the concentration at half of the fitted maximal effect.

SMILES	Luc counter	Rab9 prom act	FLuc counter	SMN2 splice enh	ELG1 genotox	NPC1 promoter act
O=C(NCC1CCCO1)c1ccc(-c2ccccc2Cl)o1 (centres undefined)	.	2.8µM*	17µM*	.	?	3.5µM*
COCCNC(=O)C1(C)C=CCN1C(C)=O (centres undefined)	-1%	.	.	?	.	.
CC(C)(CC(=O)O)Cc1nc(-c2ccc(Cl)cc2)no1	-3%	3%	27µM*	7%	?	16%
O=C(Nc1ccccc1)Nc1ccc2nnsc2c1	.	4µM*	7.6µM*	.	6%	?
COC(=O)c1cc(=O)nc2sc3cc(OC)ccc3n12	-4%	-3%	0%	0%	6%	-2%
Cc1[nH]n(-c2cccc(Cl)c2)c(=O)c1C=NC12CN3CN(CN(C3)C1)C2	-2%	2%	-1%	-7%	1%	-1%
CCOC(=O)N1CCN(C(=S)NC(=O)/C=C/c2ccc(C)cc2)CC1	.	-1%	13µM*	.	0%	-5%
COc1ccc2c(c1)C(=O)[C@@H](OC(=O)NS(=O)(=O)c1ccc(C)cc1)[C@H](c1ccc(OC)c(Br)c1)O2	-1%	.	.	7%	.	.
Oc1ccc(/C=N/Nc2ccnc3cc(Cl)ccc23)cc1O	.	-2%	17µM*	.	?	-4%
O=C(/C=C/c1ccccc1Cl)N1CCN(c2ncccn2)CC1	4%	-6%	?	-7%	1%	-2%
CCc1ccc(OCC(=O)Nc2ccc(-c3nc4ccccc4o3)c(O)c2)cc1	-5%	3.5µM*	10%	?	?	2µM*
CCC(C)NC(=O)c1ccc2c(SCC(=O)O)c3c(nc2c1)CCCC3 (centres undefined)	1%	1%	?	-10%	1%	-1%
CCOc1ccc(C(=O)NC2=NCCS2)cc1	-3%	0.5µM*	11µM*	14µM*	?	1.1µM*
CO[C@@H]1/C=C\O[C@]2(C)Oc3c(C)c(O)c4c(O)c(c(CN5CCN(C)CC5)c(O)c4c3C2=O)NC(=O)/C(C)=C\C=C[C@@H](C)[C@@H](O)[C@H](C)[C@@H](O)C(C)[C@H](OC(C)=O)[C@@H]1C (some centres undefined)	-2%[7.66 µM]	.	.	-11%[9.22 µM]	.	.
CCCCCCSc1nsc(NC(C)=O)n1	-2%	?	?	19%	?	?
c1cncc(-c2nc(-c3ccc4c(c3)OCCO4)cs2)c1	.	0.56µM*	1.7µM*	.	?	0.89µM*
O=C(NCC1CCCO1)c1ccccc1 (centres undefined)	-3%	.	0%	2%	.	.
CCCCN(CCCC)C(=O)CN(C)S(=O)(=O)c1ccc2c(c1)c(=O)n(C)c(=O)n2C	.	.	-1%	-13%	.	.
C[C@H]1/C=C\CC(=O)NCc2cccc(c2)CNC(=O)N[C@H]1c1ccccc1	-1%	.	.	4%	.	.
Cc1ccc(NC(=O)c2nsc(Cl)c2Cl)cc1	.	2.8µM*	1.7µM*	.	?	3.5µM*
CCc1ccc(OCc2ccc(C(=O)NCc3ccccn3)o2)cc1	-1%	?	?	5µM*	?	?
COc1ccc(NC(=O)CSc2nc(-c3ccccc3)[nH]c2-c2ccccc2)cc1OC	.	.	-16%	-12%	.	.
CC1(C)N=C(SCc2ccc(F)cc2)c2ccccc2N1	.	.	3%	.	.	.
COc1ccccc1/C=C/c1nc(C#N)c(N(C)C)o1	.	?	7.6µM*	10µM*	21µM*	?
O=C(Nc1cccc(Cl)c1)c1ccc2c(c1)CCN2S(=O)(=O)c1ccccc1	.	.	3%	-7%	.	.
SMILES	Luc counter	Rab9 prom act	FLuc counter	SMN2 splice enh	ELG1 genotox	NPC1 promoter act
CCOC(=O)/C=C/C(=O)N1CCc2ccccc21	-16%	4%	11µM*	-6%	1%	0%
Clc1ccc(-c2noc(CCCc3ccccc3)n2)cc1	1%	8%	27µM*	5%	?	6%
CC(=O)Nc1cccc(Oc2ccc([N+](=O)[O-])cc2Cl)c1	1%	17%	24µM*	9%	14%	0%
O=C(O)c1cccc(-c2nc(-c3ccccc3C(F)(F)F)no2)c1	.	.	0.17µM*	.	.	.
O=C(/C=C/c1c(F)cccc1Cl)c1ccc(F)cc1	?	13%	6.7µM*	-72%	2%	1%
CCc1cccc(NC(=O)CCS(=O)(=O)c2ccc(C)cc2)c1	.	.	-8%	.	.	.
Cc1ccc(-c2nc3cc(Cl)ccc3o2)cc1	-1%	16%	0.34µM*	?	?	17%
COc1ccc(/C=C2/SC(=S)N(CCC(=O)O)C2=O)cc1	-3%	-12%	5.4µM*	-13%	-4%	-8%
Cc1ccc2nc(-c3ccc(Cl)c(NC(=O)COc4cccc(C)c4C)c3)oc2c1	.	.	4.8µM*	?	.	.
CCc1ccc(Oc2cc(C)nc(N)n2)cc1	4%	3.2µM*	4.3µM*	10µM*	?	3.2µM*
CCn1c(SCC(=O)Nc2ccc3c(c2)OCCO3)nnc1-c1cccs1	-8%	13%	11µM*	-2%	2%	-1%
COc1cccc(NC(=O)CSc2nnc(NC(=O)c3ccco3)s2)c1	.	17%	24µM*	.	17%	14%
CC(C)NC(=O)C1CCN(C2CCN(C(=O)c3cc4c(s3)CCCCC4)CC2)CC1	3%	-13%	-8%	-22%	-7%	-5%
